Screens as filed in PubChem.
The list is not random: actives were taken first. Their share in the collection is about 32%.
PostGolgi ctrl: inhibits growth of the yeast control strain. 98,000 compounds, 5% hits. inhibition, % at 10 µM. efflux-deficient yeast background strain, growth absorbance A615, 16 h
CYP2C9 inh: inhibitors of human CYP2C9; AID 777; inhibition, % at 5 µM; CYP2C9 Supersomes, luciferin-H conversion, luminescence; 96,000 compounds, 20% hits; P11712;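 active means blocking of liver enzyme CYP2C9 beyond about 50% at 5 µM, limit read from the data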
Target sequence (P11712 whole entry, looked up): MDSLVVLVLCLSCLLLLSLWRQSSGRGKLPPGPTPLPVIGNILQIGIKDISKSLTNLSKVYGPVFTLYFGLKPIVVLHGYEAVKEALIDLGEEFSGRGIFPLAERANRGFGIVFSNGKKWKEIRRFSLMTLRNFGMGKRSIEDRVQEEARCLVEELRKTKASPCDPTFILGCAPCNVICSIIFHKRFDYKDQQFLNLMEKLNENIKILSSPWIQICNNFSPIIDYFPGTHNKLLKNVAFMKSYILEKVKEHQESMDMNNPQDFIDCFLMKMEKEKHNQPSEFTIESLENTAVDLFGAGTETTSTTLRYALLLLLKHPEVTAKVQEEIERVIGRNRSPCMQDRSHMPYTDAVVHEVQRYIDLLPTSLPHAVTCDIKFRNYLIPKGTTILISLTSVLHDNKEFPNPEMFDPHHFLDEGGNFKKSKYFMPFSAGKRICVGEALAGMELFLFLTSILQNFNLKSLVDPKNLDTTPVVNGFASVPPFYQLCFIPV
PostGolgi yeast: growth inhibition of a yeast mutant, post-Golgi transport screen; post-Golgi transport phenotypic cell assay; inhibition, % at 10 µM; 98,000 compounds, 0.9% hits; AID 739;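 further: yeast cells grown in 1536-well plates; yeast grown about 18 h at 30C before absorbance read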
CYP2C19 activ: cytochrome P450 2C19 (human) activation. P33261. recombinant CYP2C19, luciferin-H EGE luminescence; stronger effect = higher value; 0 = fully inhibited enzyme, 1 = untreated enzyme. activation factor at 5 µM. 96,000 tested, under 10 active. AID 1025;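 active means activation factor of at least 2 at 5 µM in the primary screen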;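 further: 0 = wells with 2.5 mM tranylcypromine and 1 = vehicle-only wells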
CYP2C9 act: CYP2C9 (human) activation; P11712; AID 1024; recombinant CYP2C9, luciferin-H conversion, luminescence; stronger effect = higher value; factor 1 = untreated enzyme, 0 = blocked; activation factor at 5 µM; 96,000 compounds, 1.4% hits;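 active means activation factor of 2 or more for CYP2C9 at a 5 µM dose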;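 further: 0 = sulfaphenazole-blocked wells and 1 = vehicle-only wells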
CYP2C19 inh: blocks human cytochrome P450 2C19; inhibition, % at 5 µM; 96,000 compounds, 21% hits; P33261; CYP2C19 Supersomes, luciferin-H EGE luminescence, 30 min;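 active means CYP2C19 inhibition above a set limit at 5 µM in the primary screen, cut at about 50% in these data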;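 further: plate controls were negative control wells for no effect and 2.5 mM tranylcypromine positive control for full effect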
The depositor's hits bear a star; · = no result shown. Unless noted, no stated cut-off is given here; in the data, active means inhibition above about 30%; inactive means the rest.

SMILES	PostGolgi ctrl	CYP2C9 inh	PostGolgi yeast	CYP2C19 activ	CYP2C9 act	CYP2C19 inh
COCC(=O)N(CCc1ccc(OC)c(OC)c1)Cc1nc2ccccc2c(=O)[nH]1	-3.5	4.3	-13.4	0.4	1	57.5*
CCCn1c(C)nc2c(c1=O)c1nc3ccccc3nc1n2CCC1=CCCCC1	23.1	32.2	4.7	0.7	0.7	29.1
O=c1nc(N2CCCCC2)nc2n1CCO2	20.1	-5.4	13.5	1	1.1	4.4
COc1ccc(NC(=O)CN(C)S(=O)(=O)c2ccc3c(c2)OCCO3)c2ncccc12	20.1	-88.3	4.3	0.8	1.9	20.7
CCCC1(CCC)NC(=O)N(CC(=O)Nc2cccc(OC)c2)C1=O	19.3	-0.2	8.8	1	1	3.9
CCc1ccc(C2C(C#N)=C(N)SC(N)=C2C#N)s1	3.0	75.7*	-9.3	0.5	0.2	49.1
COCCn1nnnc1C(c1ccc(C)cc1)N1CCN(Cc2ccc3c(c2)OCO3)CC1 (configuration not stated)	1.5	51.4*	-7.9	0.5	0.5	47.7
COc1ccccc1C(=O)Nc1c2c(nn1-c1cccc(C)c1C)CS(=O)(=O)C2	10.8	-7.6	12.9	1	1.1	-2.3
CNC(=O)NC(=O)COC(=O)CCCOc1ccc(OC)cc1	7.0	22.8	-0.5	0.9	0.8	13.2
COc1ccccc1-c1cc(C(=O)NCc2ccccc2)no1	26.4	-176.7	9.1	0.6	2.8*	37.7
Cc1cc2c3nonc3ccc2n1-c1ccccc1	34.6*	-1.3	4.8	0.8	1	18.1
O=C(c1ccco1)N1CCN(CCOCCOc2cccc3ccccc23)CC1	6.4	56.6*	1.4	0.3	0.4	68.1*
COc1ccc(NC(=S)NCCc2ccccc2OC)c(OC)c1	-9.9	-11.5	-15.3	0	1.1	99.3*
N#CCCn1c(SCC(=O)c2c[nH]c3ccccc23)nc2ccccc21	1.9	44.1	1.5	0.3	0.6	70.4*
COc1ccc(-c2nnc(SCc3nc4ccccc4s3)n2C(C)C)cc1	30.3*	39.1	1.4	0.1	0.6	92.8*
Cc1ccc(C)c(NC(=O)Cn2nnc(C(=O)Nc3c(C)cccc3C)c2N)c1	1.7	-0.1	-1.6	1	1	2.3
Cc1ccc(-n2nnnc2-c2cnc(-c3cccnc3)nc2C(F)(F)F)cc1	8.4	60.2*	1.9	0.5	0.4	47.7
CCn1c(SCCOc2ccc(OC)cc2)nnc1C(CO)NC(=O)c1ccc(OC)cc1 (configuration not stated)	4.1	88.4*	3.6	0.4	0.1	63.6*
COc1ccccc1NC(=O)COc1ccc(C(=O)OCC(=O)N2CCCC2=O)cc1OC	11.7	20.8	-6.0	1	0.8	-2.3
O=C(Nc1ccc(F)cc1)c1sccc1SCc1cccc(C(F)(F)F)c1	22.2	64.7*	-4.9	0.6	0.4	36.4
O=C(C1CCN(S(=O)(=O)c2ccc3ccccc3c2)CC1)N1CCN(c2ncccn2)CC1	11.7	-71.4	1.9	0.3	1.7	70.8*
CC1CC(C)CN(S(=O)(=O)c2ccc(C(=O)NCCCn3ccnc3)cc2)C1 (configuration not stated)	7.8	89.5*	-5.2	0.7	0.1	32.5
Cc1ccc(-n2nc(C(=O)N/N=C/c3cccc(C(F)(F)F)c3)c3ccccc3c2=O)cc1C	-3.1	10.3	18.5	0.9	0.9	5.6
CC1=C(C(=O)Nc2ccccc2C)C(c2ccc(C)o2)C2=C(CCCC2=O)N1 (configuration not stated)	9.4	57.0*	22.8	0.3	0.4	69.4*
CCC(=O)N(CCO)Cc1cc2ccc(C)c(C)c2[nH]c1=O	-4.8	7.4	32.7*	0.8	0.9	16.9
SMILES	PostGolgi ctrl	CYP2C9 inh	PostGolgi yeast	CYP2C19 activ	CYP2C9 act	CYP2C19 inh
CCCc1oc2c(c(=O)c1CC)C(=O)CC(C)(C)C2	6.3	22.1	1.8	0.6	0.8	40.8
COc1ccccc1C(c1nnnn1Cc1ccccc1)N1CCN(c2nc3ccccc3s2)CC1 (configuration not stated)	6.8	55.6*	5.2	0.5	0.4	47.2
CCCOc1ccccc1NC(=O)c1c(-c2ccccc2)noc1C	14.8	-14.6	5.8	1	1.1	3.7
Cc1ccc(CS(=O)(=O)CCC(=O)NCc2cccs2)cc1	3.7	35.2	-0.2	0.7	0.6	26.2
COc1ccc2c(c1OC)C(=O)N1C2SC[C@H]1C(=O)NC1CC(C)(C)NC(C)(C)C1 (some centres not stated)	0.0	-12.8	17.6	1	1.1	2.7
CC(C)Cc1cc(C(=O)Nc2cc(Cl)ccc2Cl)no1	7.6	-162.0	6.2	1.3	2.6*	-28.3
CNC(=O)C1CCCN1S(=O)(=O)c1ccc(OC)cc1 (configuration not stated)	5.6	-25.4	2.3	1	1.3	2.8
CCCC(=O)NC(=S)Nc1ccccc1F	13.2	29.0	-6.2	0.6	0.7	42.0
COc1ccc(/C=N/NC(=O)CSc2nnc(CCCc3ccc(OC)c(C)c3)o2)cc1	6.0	83.9*	-15.4	0.2	0.2	77.7*
COc1ccc(/C=N/NC(=O)c2ccn[nH]2)cc1COc1ccc(Cl)cc1	21.2	37.8	-4.7	0.6	0.6	37.2
O=C(Oc1ccc2ccccc2c1Cl)N1CCCC1	7.1	31.3	-8.8	0.2	0.7	75.1*
COc1cccc(N2CCN(C(=O)NC3CCCCC3)CC2)c1	-0.1	56.2*	7.9	0.7	0.4	30.0
CCN(CC)c1ncnc2ccc(Br)cc12	-6.7	16.8	17.4	0.7	0.8	26.2
O=C(O)Cn1c(SCc2ccccc2)nc2ccccc21	-5.3	42.8	11.6	0.9	0.6	9.6
Cc1cc(NC(=O)CS(=O)(=O)c2cn(Cc3ccccc3Cl)c3ccccc23)no1	0.9	67.6*	6.9	0.6	0.3	40.2
COc1ccc(C(C)=O)cc1COC(=O)c1c(C)noc1C	0.9	52.4*	-6.1	0.4	0.5	60.9*
O=C(Nc1ccccc1N1CCCCC1)c1ccc(N2C(=O)c3ccccc3C2=O)cc1	0.4	54.6*	1.8	0.5	0.5	49.2
CSC1=C(C#N)C(c2ccc(Cl)cc2)C2=C(CC(C)(C)CC2=O)N1 (configuration not stated)	·	65.4*	·	0.8	0.3	23.6
CC(=O)Nc1ccc(S(=O)(=O)NC(CC(=O)NCCC2=CCCCC2)C(C)C)cc1 (configuration not stated)	8.6	31.9	9.4	0.1	0.7	94.9*
Cc1ccc(CNC(=O)c2oc3ccc(S(=O)(=O)N4CCOCC4)cc3c2C)cc1	15.2	19.7	-2.0	0.8	0.8	15.5
